From PubChem BioAssay (NCATS) come the findings set out here.

Records with an inconclusive call do not appear. A number with no mark means an inactive call. Activity calls are given as the source filed them. Calls follow the shape of the dose curve; as a rule, active = well fitted cell-killing curve with a large enough effect; inconclusive = small, poorly fitted or top-dose-only effect, or effect the other way; inactive = flat fitted curve, though single readings scatter.

Holding throughout (experiment): Primary qHTS to identify gynecologic anti-cancer compounds using libraries of approved drugs and bioactive compounds (AID 1345084); also: nearly all actives have a fitted effect of over 55% in size
Common to all, as to conditions: Gynecologic cancer cell panel viability, ATPlite luminescence, 48 h; series mostly up to 57.5 µM
(qHTS replaces the single test concentration by a dilution series.)

Test [1] relates to Tov-21-G. The method in brief: (§1)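 Measured: luminescence after ATPlite addition (15 min, RT). Exposure: 48 h, 37 C, 5% CO2.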
Test [2] deals with Tov112D. The method in brief: as §1
Test [3] deals with SKOV3. A digest of the protocol: as §1
% is scaled to controls: 0 for no effect and ±100 for the full control effect; potency is read from the fitted curve at half-maximal effect.

Turning to `Cc1cc(N2CCN(C(=O)Oc3ccc(-c4ccccc4)cn3)CC2)c2ccccc2n1`, the Potency result in test [1] and in test [2] was “inactive” throughout.
As for `CO[C@H]1C[C@@H]2CC[C@@H](C)[C@@](O)(O2)C(=O)C(=O)N2CCCC[C@H]2C(=O)O[C@H]([C@@H](C)C[C@@H]2CC[C@@H](O)[C@H](OC)C2)CC(=O)[C@H](C)/C=C(\C)[C@@H](O)[C@@H](OC)C(=O)[C@H](C)C[C@H](C)/C=C/C=C/C=C/1C`, the Potency result in test [3] and in test [2] was “inactive” throughout.
With `CC(=O)O[C@@H]1[C@H](O[C@@H]2O[C@@H](CO)[C@H](O)[C@H]2O)[C@@H](O[C@@H]2O[C@@H](C)[C@H](O[C@@H]3OC[C@@H](O)[C@H](O)[C@H]3O)[C@@H](O)[C@H]2O)[C@H](OC(=O)[C@]23CCC(C)(C)C[C@H]2C2=CCC4[C@@]5(C)CC[C@H](O[C@@H]6O[C@H](C(=O)O)[C@@H](O)[C@H](O)[C@H]6O[C@@H]6O[C@H](CO)[C@H](O)[C@H](O)[C@H]6O)[C@@](C)(C=O)C5CC[C@@]4(C)[C@]2(C)C[C@H]3O)O[C@@H]1C` (stereo not given in full), the figures for the activity change, negative = cytotoxicity in test [3] and in test [2] were 8.44% [at 6.55 µM] and -3.22% [at 6.55 µM], respectively.
As to `CCN1CCN(Cc2ccc(NC(=O)c3ccc(C)c(Oc4ccnc5[nH]ccc45)c3)cc2C(F)(F)F)CC1`, the Potency in test [1] is 12.6 µM (active).
Turning to `CC(C)C[C@@H]1NC(=O)[C@@H]2C[C@@]34C[C@@H]5[C@@]6(C)CCCC(C)(C)C6CC[C@@]5(C)N(c5ccccc53)[C@H]4N2C1=O` (stereo not given in full), the Potency entry in test [1] and in test [2] was “inactive” throughout.
As for `O=C(Nc1cccc2cccnc12)c1ccc(N2C(=O)[C@@H]3C4C=CC(C4)[C@@H]3C2=O)cc1`, the Potency in test [1] is 31.6 µM (active).
